The source made the active and inactive calls. Unless noted, no rule for the calls is given here.
How the values were obtained:
[1] = test system: XIP peptide (Xip251-270) binding; test: small-molecule binders of XIP peptide, primary screen, biochemical, small-molecule microarray, fluorescence 635/667 nm, 0.1 µg/mL protein (AID 1182); settings: fluorescent protein binding, 635 nm, higher = more signal, called active from +8 up or from −8 down
XIP peptide (Xip251-270) = test: small-molecule binders of XIP peptide, primary screen, biochemical, small-molecule microarray, fluorescence 635/667 nm, 0.5 µg/mL protein (AID 1183); settings: small-molecule microarray binding, fluorescence 635 nm; higher = more signal
[2] = Plasmodium falciparum growth inhibition, primary screen, strain 3D7, DAPI fluorescence, 100 nL (AID 1184);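 also: parasites grown inside human red blood cells in medium with human serum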; settings: P. falciparum 3D7 growth, 3 d, higher = more signal
[3] = biological target: Homeobox protein Hox-A13 (Mus musculus) (UniProt Q62424); test: inhibitors of HoxA13-DNA binding, primary screen, biochemical, fluorescence polarization, labeled oligonucleotide (AID 1185); settings: 15 min, higher = more signal, called active from +8 up or from −8 down
Sequence of Homeobox protein Hox-A13 (Mus musculus) (Q62424 whole entry, looked up): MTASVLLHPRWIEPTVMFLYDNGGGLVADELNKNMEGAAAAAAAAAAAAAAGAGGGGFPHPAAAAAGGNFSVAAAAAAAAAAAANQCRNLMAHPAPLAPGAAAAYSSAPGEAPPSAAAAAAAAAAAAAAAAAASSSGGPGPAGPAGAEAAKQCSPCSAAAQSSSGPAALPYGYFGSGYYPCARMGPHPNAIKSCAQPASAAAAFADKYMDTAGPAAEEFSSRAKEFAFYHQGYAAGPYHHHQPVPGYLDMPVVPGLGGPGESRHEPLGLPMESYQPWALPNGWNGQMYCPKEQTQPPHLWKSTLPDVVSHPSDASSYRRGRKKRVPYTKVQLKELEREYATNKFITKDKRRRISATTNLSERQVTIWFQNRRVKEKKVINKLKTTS

[4] = inhibitors of hydroxyurea-induced Chk1 phosphorylation, primary screen, imaging, HeLa, phospho-Chk1 antibody, percent positive cells (AID 1186); settings: hydroxyurea-induced phospho-Chk1 immunofluorescence imaging, higher = more signal
[5] = inhibitors of hydroxyurea-induced Chk1 phosphorylation, primary screen, imaging, HeLa, phospho-Chk1 nuclear intensity (AID 1187); settings: hydroxyurea-induced phospho-Chk1 immunofluorescence imaging, higher = more signal

Row | Compound | composite z-score [1] | composite z-score (XIP peptide (Xip251-270)) | z-score [2] | z-score [3] | z-score [4] | z-score [5]
1 | Cc1ccc(S[C@]2(C(=O)O)CC(=O)N(Cc3ccccc3C(F)(F)F)[C@@H]2c2ccc(CO)cc2)cc1 | -0.161 (inactive) | -0.174 | 0.212 | -3.21 (inactive) | -0.511 (inactive) | -0.53 (inactive)
2 | COc1ccccc1CN1C(=O)c2ccccc2[C@](Cc2ccccc2I)(C(=O)NCCN2CCOCC2)[C@@H]1c1ccc(CO)cc1 | -0.0028 (inactive) | 0.755 | -2.26 | -4.74 (inactive) | -0.252 (inactive) | 0.0168 (inactive)
3 | [N-]=[N+]=NCc1ccccc1C[C@]1(C(=O)NCCN2CCOCC2)COC(c2ccc(OCCCO)cc2)=N1 | 0.0364 (inactive) | 0.258 | -2.09 | -4.71 (inactive) | -0.327 (inactive) | -0.625 (inactive)
4 | COC(=O)C(CC#Cc1ccc2c(c1)[C@]1(C(=O)N2)[C@H](C(=O)N2CCc3cc(OC)c(OC)cc3C2)[C@H]2C(=O)O[C@H](c3ccccc3)[C@H](c3ccccc3)N2[C@@H]1c1ccc(OCCO)cc1)C(=O)OC | 0.916 (inactive) | 0.761 | -1.76 | -10.5 (active) | -0.197 (inactive) | 0.277 (inactive)
5 | COCCOC(=O)N1C(=O)[C@@]2(c3cc(C#CCC(C(=O)OC)C(=O)OC)ccc31)[C@H](c1ccc(OCCO)cc1)N1[C@H](c3ccccc3)[C@H](c3ccccc3)OC(=O)[C@H]1[C@@H]2C(N)=O | 0.335 (inactive) | 0.803 | -1.96 | -1.07 (inactive) | -0.154 (inactive) | 0.0321 (inactive)
6 | CC(C)(C)OC(=O)CC[C@@]1(C(=O)N2CCCCC2)N=C(c2ccc(OCCCO)cc2)O[C@@H]1c1ccccc1CN=[N+]=[N-] | 1.32 (inactive) | 0.824 | -2.24 | -4.37 (inactive) | -0.325 (inactive) | -0.038 (inactive)
7 | O=C1O[C@H](c2ccccc2)[C@H](c2ccccc2)N2[C@H]1[C@@H](C(=O)N1CCCCCCC1)[C@]1(C(=O)Nc3ccccc31)[C@H]2c1ccc(O)cc1 | 4.72 (inactive) | 0.943 | 0.61 | 2.7 (inactive) | 0.323 (inactive) | 0.725 (inactive)
8 | C=CCC(OC(C)=O)[C@@H]1[C@@H](N(Cc2cccc3ccccc23)C(=O)Cc2ccc(F)cc2)c2cc(OCCCO)ccc2N1C(=O)Cc1ccc(OC)cc1 (stereo partly drawn) | -0.51 (inactive) | -0.189 | -1.64 | -0.902 (inactive) | -0.0456 (inactive) | -0.301 (inactive)
9 | [N-]=[N+]=NCc1ccccc1[C@H]1OC(c2ccc(OCCCO)cc2)=N[C@@]1(Cc1ccccc1N=[N+]=[N-])C(=O)N1CCCCC1 | 0.538 (inactive) | 0.831 | -2.15 | -0.972 (inactive) | -0.335 (inactive) | -0.35 (inactive)
10 | COc1ccccc1CN1C(=O)c2ccccc2[C@@H](C(=O)NCC(C)C)[C@@H]1c1ccc(CO)cc1 | 0.25 (inactive) | 0.791 | -1.24 | -1.48 (inactive) | 0.0947 (inactive) | 0.525 (inactive)
11 | CCOC(=O)C[C@H]1[C@H](OC(=O)c2cc3ccccc3oc2=O)[C@@H](NC(=O)c2ccc3ccccc3n2)c2cc(OCCCO)ccc2N1C(=O)c1ccc2ccccc2n1 | -0.276 (inactive) | 0.484 | -1.15 | -1.29 (inactive) | -0.443 (inactive) | -0.134 (inactive)
12 | C[N+](C)(C)CCCC[C@@H]1NC(=O)[C@@H]2C[C@H](C(=O)NCCCCCNC(=O)CS)[C@H](c3cccc(OCCO)c3)N2C1=O | 0.17 (inactive) | -0.0808 | 0.0793 | -3.31 (inactive) | -0.209 (inactive) | -0.123 (inactive)
13 | C=C(/C(=C/C[C@@H](OC(=O)c1ccncc1)c1ccccc1OCCO)c1cnc2ccccc2c1)C(C)C | 0.509 (inactive) | 0.723 | -2.55 | -4.63 (inactive) | 0.864 (inactive) | 0.737 (inactive)
14 | C[N+](C)(C)CCCC[C@@H]1NC(=O)[C@H]2C[C@@H](C(=O)NCCCCCCN)[C@@H](c3cccc(OCCO)c3)N2C1=O | 1.25 (inactive) | 0.527 | -0.997 | -2.38 (inactive) | -0.699 (inactive) | -0.146 (inactive)
15 | CCC[C@@H]1C[C@@]1(CCC)[C@@H](NC(=O)c1ccco1)c1ccc(Cl)cc1 | 0.0025 (inactive) | -0.835 | -1.21 | -0.61 (inactive) | 0.348 (inactive) | 0.241 (inactive)
16 | Cc1cc(C)c(C(O)C2C=CC3C(=O)N(c4ccccc4)C(=O)C3N2Nc2ccc([N+](=O)[O-])cc2)c(C)c1 (stereo not drawn) | 0.756 (inactive) | 0.783 | -0.569 | -1.86 (inactive) | 0.487 (inactive) | 0.596 (inactive)
17 | CCOc1cc(C(O)C2C=CC3C(=O)NC(=O)C3N2Nc2ccccn2)ccc1O (stereo not drawn) | 0.113 (inactive) | 0.0151 | -0.296 | -0.998 (inactive) | 0.861 (inactive) | 0.746 (inactive)
18 | Cc1ccc(-c2cccc(=O)o2)cc1 | -0.0449 (inactive) | -0.776 | 0.842 | -1.28 (inactive) | 0.45 (inactive) | -0.203 (inactive)
19 | COCCOC(=O)N1C(=O)[C@@]2(c3cc(C#CC4(O)CCCCCC4)ccc31)[C@H](C(=O)NC[C@H](O)c1ccccc1)[C@H]1C(=O)O[C@H](c3ccccc3)[C@H](c3ccccc3)N1[C@@H]2c1ccc(OCCO)cc1 | -0.274 (inactive) | 0.624 | -1.19 | -0.375 (inactive) | 0.0542 (inactive) | 0.167 (inactive)
20 | CCCNC(=O)[C@@H]1c2ccccc2C(=O)N(CC23CC4CC(CC(C4)C2)C3)[C@H]1c1ccc(CO)cc1 | 1.67 (inactive) | 0.773 | -2.3 | -4.87 (inactive) | 0.118 (inactive) | 0.0519 (inactive)
21 | NC(=O)NCC#Cc1ccc2c(c1)[C@]1(C(=O)N2)[C@H](c2ccc(O)cc2)N2[C@H](c3ccccc3)[C@H](c3ccccc3)OC(=O)[C@H]2[C@@H]1C(=O)NC[C@H](O)c1ccccc1 | -0.0884 (inactive) | -0.294 | -0.547 | -0.93 (inactive) | -0.186 (inactive) | -0.151 (inactive)
22 | [N-]=[N+]=Nc1ccccc1[C@@H]1OC(c2ccc(OCCCO)cc2)=N[C@]1(CCS(=O)(=O)c1ccccc1)C(=O)NCc1ccccc1 | 1.44 (inactive) | 0.629 | -2.27 | -1.05 (inactive) | -0.228 (inactive) | -0.184 (inactive)
23 | CN(C)CCCCNC(=O)[C@H]1C[C@H]2C(=O)N[C@@H](CCCC[N+](C)(C)C)C(=O)N2[C@H]1c1cccc(OCCO)c1 | 1.42 (inactive) | 0.689 | -0.0344 | -3.83 (inactive) | -0.0589 (inactive) | -0.216 (inactive)
